Laboratory results taken from PubChem BioAssay (NCI).
Compounds without any hit were thinned out: in the full panel of roughly 79,000, 15% have a hit. Activity calls are given as the source filed them. No stated cut-off is given here; in the data, active means growth inhibition above about 70%; inactive means the rest.

What was measured:
[1] = NCI Yeast Anticancer Drug Screen. Data for the wt1 strain (AID 149);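 further: 0% = growth of vehicle-treated wt1 cultures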; conditions: S. cerevisiae wt1 strain (SPY 50644) growth inhibition, active compounds read high
Procedure, shortened: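 wt1 yeast, compound-treated; % growth inhibition vs vehicle control.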

[2] = NCI Yeast Anticancer Drug Screen. Data for the rad50EPP+ strain (AID 151);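 further: 0% = growth of vehicle-treated control cultures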; conditions: S. cerevisiae rad50 mutant strain, active compounds read high
Procedure, shortened: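 Compounds were applied to the rad50EPP+ yeast strain, which bears a defined DNA repair alteration, and growth inhibition was determined relative to vehicle-treated cultures.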

[3] = NCI Yeast Anticancer Drug Screen. Data for the mgt1 strain (AID 153); conditions: S. cerevisiae mgt1 mutant growth inhibition, active compounds read high
Procedure, shortened: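 Strain: mgt1 yeast, one of a set carrying defined DNA damage repair or cell cycle control alterations. Compound-treated growth compared with vehicle.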

[4] = NCI Yeast Anticancer Drug Screen. Data for the rad50 strain (AID 155);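 further: 0% = growth of vehicle-only cultures of the same strain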; conditions: S. cerevisiae rad50 strain growth inhibition, active compounds read high
Procedure, shortened: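 Genetically altered yeast (DNA repair pathway); compound treatment; growth inhibition vs vehicle ctrl.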

[5] = NCI Yeast Anticancer Drug Screen. Data for the mec2-1 strain (AID 157); conditions: S. cerevisiae mec2-1 strain, active compounds read high
Procedure, shortened: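 Strain: mec2-1 (DNA repair/cell cycle alteration). Compound exposure, then growth measured; inhibition expressed relative to vehicle.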

[6] = NCI Yeast Anticancer Drug Screen. Data for the rad14 strain (AID 159);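 further: 0% = growth of vehicle-treated control cultures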; conditions: S. cerevisiae rad14 strain growth inhibition, active compounds read high
Procedure, shortened: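 Test compounds were applied to a repair-deficient yeast strain. Its growth was then compared with that of cultures given vehicle alone, and inhibition was expressed relative to those controls.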

[7] = NCI Yeast Anticancer Drug Screen. Data for the sgs1 mgt1 strain (AID 161);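 further: 0% = growth of cultures given vehicle only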; conditions: S. cerevisiae sgs1 mgt1 strain, active compounds read high
Procedure, shortened: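 Genetically altered yeast, compound exposure, growth inhibition relative to vehicle.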

[8] = NCI Yeast Anticancer Drug Screen. Data for the CLN2oe strain (AID 163);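 further: 0% = growth of vehicle-only control cultures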; conditions: S. cerevisiae CLN2oe strain, active compounds read high
Procedure, shortened: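 Growth of a genetically modified yeast strain is measured after compound exposure and compared with cultures given vehicle alone.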

[9] = NCI Yeast Anticancer Drug Screen. Data for the bub3 strain (AID 167); conditions: S. cerevisiae bub3 mutant strain, active compounds read high
Procedure, shortened: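 Yeast carrying a defined mutation is treated with each compound, and growth is compared with that of vehicle-exposed cells to give inhibition.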

[10] = NCI Yeast Anticancer Drug Screen. Data for the mlh1 strain (AID 171);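 further: 0% = growth of vehicle-treated control cultures of the same strain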; conditions: S. cerevisiae mlh1 strain growth inhibition, active compounds read high
Procedure, shortened: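 Growth of the mutant yeast strain after compound exposure, expressed as inhibition relative to vehicle-only controls.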

[11] = NCI Yeast Anticancer Drug Screen. Data for the sgs1 strain (AID 173);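 further: 0% = growth of vehicle-only control cultures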; conditions: S. cerevisiae sgs1 mutant, active compounds read high
Procedure, shortened: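 Growth of a yeast strain bearing a defined genetic alteration is measured after compound treatment. Inhibition is expressed relative to vehicle-only controls.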

[12] = NCI Yeast Anticancer Drug Screen. Data for the mlh1 rad18 strain (AID 175); conditions: S. cerevisiae mlh1 rad18 strain growth inhibition, active compounds read high
Procedure, shortened: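 Read-out is yeast growth inhibition, calculated against vehicle-only controls. The compound was applied to a strain engineered with DNA damage repair alterations.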

[13] = NCI Yeast Anticancer Drug Screen. Data for the rad18 strain (AID 177); conditions: S. cerevisiae rad18 mutant growth inhibition, active compounds read high
Procedure, shortened: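 Growth of the mutant yeast strain after compound exposure, normalised to vehicle-only cultures.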

[14] = NCI Yeast Anticancer Drug Screen. Data for the wt2 strain (AID 169);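 further: 0% = growth of vehicle-treated yeast cultures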; conditions: S. cerevisiae wt2 strain growth inhibition, active compounds read high
Procedure, shortened: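 This strain belongs to a panel of yeast strains with defined genetic alterations in DNA damage repair or cell cycle control. Compounds are applied, and growth inhibition is measured against vehicle-treated cultures.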

[15] = at 5.0 µM (retest, dose inferred, filed as 0.5)
[16] = at 50.0 µM (retest, dose inferred, filed as 5.0)

Measured: growth inhibition

O=C1c2ccccc2-c2ccc(NC(=O)C3CCCCC3C(=O)O)cc21 (stereo not given)
inactive: [1]; at 1.2 µM 0% | [1]; at 3.7 µM -2% | [1]; at 11.0 µM -1% | [1]; at 33.0 µM 7% | [1]; at 100.0 µM 40% | [2]; at 1.2 µM 4% | [2]; at 3.7 µM 15% | [2]; at 11.0 µM 22% | [2]; at 33.0 µM 34% | [2]; at 100.0 µM 55% | [3]; at 1.2 µM -2% | [3]; at 3.7 µM -2% | [3]; at 11.0 µM -3% | [3]; at 33.0 µM 13% | [4]; at 1.2 µM 4% | [4]; at 3.7 µM 5% | [4]; [15] 3% | [4]; at 11.0 µM 10% | [4]; at 33.0 µM 24% | [4]; [16] 22% | [4]; at 50.0 µM 43.1% | [4]; at 100.0 µM 64% | [5]; at 1.2 µM 4% | [5]; at 3.7 µM 6% | [5]; [15] 18% | [5]; at 11.0 µM 5% | [5]; at 33.0 µM 18% | [5]; [16] 15% | [5]; at 50.0 µM 42.6% | [5]; at 100.0 µM 67% | [6]; at 1.2 µM -2% | [6]; at 3.7 µM -12% | [6]; at 11.0 µM -2% | [6]; at 33.0 µM 1% | [7]; [15] -2% | [7]; [16] 7% | [7]; at 50.0 µM 42.3% | [8]; at 1.2 µM -9% | [8]; at 3.7 µM -5% | [8]; at 11.0 µM -10% | [8]; at 33.0 µM -2% | [8]; at 100.0 µM 40% | [9]; at 1.2 µM 44% | [9]; at 3.7 µM 55% | [9]; [15] 6% | [10]; at 1.2 µM 7% | [10]; at 3.7 µM 3% | [10]; at 11.0 µM 4% | [10]; at 33.0 µM 1% | [11]; at 1.2 µM 3% | [11]; at 3.7 µM 7% | [11]; at 11.0 µM 15% | [11]; at 33.0 µM 41% | [12]; [15] -7% | [12]; [16] 34% | [12]; at 50.0 µM 41.2% | [13]; at 1.2 µM 12% | [13]; at 3.7 µM 2% | [13]; at 11.0 µM 16% | [13]; at 33.0 µM 31%
active: [3]; at 100.0 µM 72% | [6]; at 100.0 µM 86% | [9]; at 11.0 µM 72% | [9]; at 33.0 µM 80% | [9]; [16] 78% | [9]; at 50.0 µM 90.5% | [9]; at 100.0 µM 90% | [10]; at 100.0 µM 77% | [11]; at 100.0 µM 85% | [13]; at 100.0 µM 72%

NCC(O)CSCc1ccc(Cl)cc1 (stereo not given)
active: [9]; at 50.0 µM 74.1% | [12]; at 50.0 µM 82.8%
inactive: [1]; at 1.2 µM -3% | [1]; at 3.7 µM -5% | [1]; at 11.0 µM -3% | [1]; at 33.0 µM -3% | [1]; at 100.0 µM 0% | [2]; at 1.2 µM -3% | [2]; at 3.7 µM -4% | [2]; at 11.0 µM 1% | [2]; at 33.0 µM -5% | [2]; at 100.0 µM -2% | [3]; at 1.2 µM -4% | [3]; at 3.7 µM -2% | [3]; at 11.0 µM -2% | [3]; at 33.0 µM 0% | [3]; at 100.0 µM 7% | [4]; at 1.2 µM -2% | [4]; at 3.7 µM 2% | [4]; [15] 5% | [4]; at 11.0 µM 2% | [4]; at 33.0 µM 7% | [4]; [16] 5% | [4]; at 50.0 µM 0.9% | [4]; at 100.0 µM 17% | [5]; at 1.2 µM -3% | [5]; at 3.7 µM -2% | [5]; [15] -14% | [5]; at 11.0 µM -2% | [5]; at 33.0 µM -2% | [5]; [16] 5% | [5]; at 50.0 µM 25.1% | [5]; at 100.0 µM 3% | [6]; at 1.2 µM -2% | [6]; at 3.7 µM -2% | [6]; at 11.0 µM 3% | [6]; at 33.0 µM 7% | [6]; at 100.0 µM 34% | [7]; [15] -7% | [7]; [16] 25% | [7]; at 50.0 µM 31% | [8]; at 1.2 µM -2% | [8]; at 3.7 µM 0% | [8]; at 11.0 µM -2% | [8]; at 33.0 µM 0% | [8]; at 100.0 µM 28% | [9]; at 1.2 µM -2% | [9]; at 3.7 µM -2% | [9]; [15] -13% | [9]; at 11.0 µM 1% | [9]; at 33.0 µM 20% | [9]; [16] 64% | [9]; at 100.0 µM 42% | [14]; at 1.2 µM -6% | [14]; at 3.7 µM -9% | [14]; at 11.0 µM -4% | [14]; at 33.0 µM 1% | [14]; at 100.0 µM -8% | [11]; at 1.2 µM -9% | [11]; at 3.7 µM 12% | [11]; at 11.0 µM -16% | [11]; at 33.0 µM 7% | [11]; at 100.0 µM 42% | [12]; [15] -5% | [12]; [16] 18% | [13]; at 1.2 µM -5% | [13]; at 3.7 µM -1% | [13]; at 11.0 µM 0% | [13]; at 33.0 µM -2% | [13]; at 100.0 µM 11%
